# EWS-Fli block: EWS/Fli transcriptional activity inhibition; A673 NR0B1-luciferase reporter, viability-normalised; inhibition, % at 12.6 µM; actives 0.67% (n = 350,000);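 active means mean inhibition of at least 50% after viability correction, with every replicate also passing that limit; inconclusive means mean reaches 50% but only one of two replicates passes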;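 further: firefly luciferase signal divided by Alamar Blue viability fluorescence both relative to DMSO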
# EBV LMP1 NFkB: Epstein-Barr LMP1 NF-kappaB reporter inhibition. LMP1-induced NF-kappaB luciferase reporter cells, luminescence. inhibition, % at 12.5 µM. actives 0.69% (n = 350,000); in the data active means inhibition above about 41%; inconclusive means no clear call, values can overlap the other calls
# TROY NFkB inh: TROY signaling inhibition. actives 0.98% (n = 360,000). inhibition, % at 10 µM. Q293 LMP1-TROYcd NF-kB luciferase reporter, 4 h;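 active means compounds whose plate-normalised and pattern-corrected inhibition of the luciferase reporter signal at the single screening dose is 50% or more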
# TWEAK-Fn14 inh: TWEAK-Fn14 signaling inhibition; actives 2% (n = 360,000); AID 1159606; TWEAK-stimulated Fn14 reporter cells, luciferase luminescence, 8 h; inhibition, % at 10 µM; in the data active means inhibition above about 50%
# LGR2 inh: Drosophila LGR2 receptor signaling inhibition; HEK293 LGR2, CRE-luciferase, bursicon-stimulated, 4 h; inhibition, % at 9.99 µM; actives 0.35% (n = 380,000); AID 720647;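 active means drop in luminescence signal, shown as inhibition above about 50% in the replicate tests, limit read from the data, passing the limit was not always enough; inconclusive means probably only some replicates passing the limit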;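 further: agonist challenge used bursicon conditioned medium at about half maximal strength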
# A number is an active result; – = inactive; ? = inconclusive; · = not tested or not shown. An excerpt weighted towards active compounds, which were near 2.5% of everything screened.
SMILES,EWS-Fli block,EBV LMP1 NFkB,TROY NFkB inh,TWEAK-Fn14 inh,LGR2 inh
O=S(=O)(O)c1cccc2c(N=Nc3ccc(O)c4ncccc34)cccc12,·,–,–,–,·
O=C(Nc1ccc([N+](=O)[O-])cc1)c1cncc(Br)c1,–,43,–,–,–
O[C@@H]1[C@@H](O)C=C2CCN3Cc4cc5c(cc4[C@H]1C23)OCO5 (stereo not given in full),–,–,67.8,75.0,88.2
CCCN(C)C[C@@H]1Oc2ncc(-c3ccccc3F)cc2C(=O)N([C@H](C)CO)C[C@@H]1C,–,·,·,·,–
Cc1cc(NCC2CCCCC2)nc2ccccc12,–,–,–,–,–
COc1ccc2c3c([nH]c2c1)[C@@H](CO)N(Cc1cccnc1)CC31CN(C(=O)CN(C)C)C1,–,·,·,·,–
COC(=O)c1cc(=O)nc(NN=C2c3ccccc3-c3ccccc32)s1,–,·,–,60.7,–
CC(C)c1ccc(-n2c(-c3ccccc3)c[n+]3c2CCc2ccccc2-3)cc1,59,–,59,84,54
CC(=O)Nc1sc2c(c1C#N)CCCC2,·,–,–,–,·
C[C@H](CO)N1C[C@H](C)[C@@H](CN(C)S(=O)(=O)c2ccc(F)cc2)Oc2ccc(NC(=O)Nc3ccc4c(c3)OCO4)cc2CC1=O,–,·,·,·,–
Cc1cccc(-n2c(SCC(N)=O)nc3c(c2=O)C2(CCCC2)Cc2ccccc2-3)c1,·,–,50,–,–
C[n+]1ccc(/C=C/c2ccccc2O)c2ccccc21,–,–,–,–,–
COc1ccc(N=Nc2ccc(O)c3ncccc23)cc1,–,?,–,–,–
CC(=O)c1c[nH]c(C(=O)Nc2ccc(N3CCCCCC3)cc2)c1,–,–,–,69.0,–
C[C@@H]1CCCCO[C@H](CN(C)C(=O)NC2CCCCC2)[C@H](C)CN([C@@H](C)CO)C(=O)c2cc(NS(=O)(=O)c3ccc(Cl)cc3)ccc2O1,–,·,·,·,–
CC(=O)c1ccc(Nc2nc(C)cc(C)n2)cc1,–,79.9,–,–,–
CC(C)n1cnc2c(Nc3cccc(F)c3)nc(NCCO)nc21,–,–,–,–,–
CO[C@@H]1CN(C)C(=O)c2cc(NC(=O)C3CCC3)ccc2OC[C@@H](C)N(Cc2ccncc2)C[C@@H]1C,–,·,·,·,–
CCOc1ccc(NC(=O)Nc2cc(OCC(F)(F)F)cc(OCC(F)(F)F)c2)cc1,–,–,–,–,–
O=C(c1ccccc1)c1ccc(Cn2cc(CCCO)nn2)cc1,–,–,–,–,–
O=C(NCCc1ccccc1)c1ccc2nccnc2c1,–,50.2,56.6,93.4,68.5
COc1cccc(N=Nc2ccc(O)c3ncccc23)c1,–,69,–,52,–
CC(Oc1ccccc1)C(=O)Nc1ccc(C(N)=O)cc1 (stereo not given),·,–,–,–,·
CO[C@@H]1CN(C)C(=O)c2ccc(NC(=O)C3CCCC3)cc2OC[C@@H](C)N(CCC(F)(F)F)C[C@H]1C,–,·,·,·,–
COc1ccc(C(CNC(=O)C(C)c2ccc3cc(OC)ccc3c2)N(C)C)cc1 (stereo not given),–,–,–,63,–
SMILES,EWS-Fli block,EBV LMP1 NFkB,TROY NFkB inh,TWEAK-Fn14 inh,LGR2 inh
CCN(CC)c1ccc(C(=C2C=CC(=[N+](CC)CC)C=C2)c2ccc(N(CC)CC)cc2)cc1,–,–,90.8,103.0,·
COC(=O)c1c(C)oc2ccc(N(C(=O)c3ccncc3)S(=O)(=O)c3ccccc3)cc12,·,–,–,–,·
CCn1c(C)cc(O)c(C(=O)Nc2cccc(Cl)c2)c1=O,–,–,–,–,–
Cc1ccc(C)c(NC(=O)CSc2nc3nc(-c4cccs4)cc(C(F)(F)F)c3c(=O)[nH]2)c1,–,–,53.4,–,–
O=C(Nc1cccc(-c2cnc3ccccc3n2)c1)c1ccco1,·,–,·,–,·
O=C(Nc1ccc(Cn2cccn2)cc1)c1ccc(COc2ccc(Br)cc2)cc1,·,–,–,–,–
COc1ccc(NC(=O)CCC(=O)c2cccs2)cc1S(=O)(=O)Nc1ccc(Cl)cc1,–,–,–,–,–
CNC1(C)[C@H]2CC[C@H](C2)C1(C)C (stereo not given in full),–,81,–,–,–
O=c1c2c(nc3cc(-c4ccccc4Cl)[nH]n13)CCS2,–,–,–,63,–
O=C(NNCc1ccccc1)c1ccccc1,–,–,–,64.8,–
O=C(COc1ccccc1)NNc1nc2ccccc2s1,–,–,85,70,–
COc1ccc(OC)c2c1sc(=NC(=O)C1CC1)n2C,–,–,–,–,–
COc1cc(/C=C(\C#N)c2nc3ccc(C)cc3[nH]2)cc([N+](=O)[O-])c1O,–,–,–,50.9,–
Cc1nn2cc(-c3ccc(-c4ccccc4)cc3)nc2s1,·,–,·,–,·
C[C@@H]1CN([C@H](C)CO)C(=O)c2cc(/C=C/c3ccccc3)cnc2O[C@H]1CN(C)C(=O)c1cnccn1,–,·,·,·,–
C[C@@H]1CN([C@H](C)CO)C(=O)c2cccc(NC(=O)c3cnccn3)c2O[C@H]1CN(C)S(=O)(=O)c1cn(C)cn1,·,·,·,·,–
COc1ccc(C(=O)Nc2ccc(OCC(F)(F)C(F)F)c(C(F)(F)F)c2)cc1OC,·,–,–,–,–
COc1ccc(/C=N/Nc2nc3ccccc3o2)cc1O,·,–,–,72,·
COc1ccc(CN(C)C[C@@H]2OCCCC[C@@H](C)Oc3ccc(NC(=O)CCCN(C)C)cc3C(=O)N([C@H](C)CO)C[C@H]2C)cc1,–,·,·,·,–
CCCCOC(=O)c1[nH]c2c(c1C)C(=O)CC(c1cc(OC)c(OC)c(OC)c1)C2 (stereo not given),–,–,–,73,–
COc1ccc(CN(C)C[C@H]2OCCCC[C@@H](C)Oc3ccc(NS(=O)(=O)c4ccc(F)cc4)cc3C(=O)N([C@H](C)CO)C[C@@H]2C)cc1,–,·,·,·,–
COc1cc(OC)c(OC)cc1/C=C1\CC(C)C/C(=C\c2cc(OC)c(OC)cc2OC)C1=O (stereo not given),–,–,–,63.7,–
COc1cc(Cn2c3ccc(NC(=O)CC(C)(C)C)cc3c(=O)n2C)ccc1F,–,·,–,–,–
